The source of these data is PubChem BioAssay.

Experiment [1] in a line: stimulators of nuclear beta-catenin in C2C12, primary screen, imaging, WNT3A-conditioned medium, mouse C2C12, NPC library (AID 1117326; in the data active = nuclear beta-catenin stimulation mostly above about 4.2%, no sharp cut-off; inactive = mostly below about 10%; note: reference of the scale not given here). The conditions noted are these: stronger effect = higher value.
The nature of experiment [2]: stimulators of insulin release from INS-1E, primary screen, cell-based, 5 mM glucose, NPC library (AID 1117329;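 active = compound raises insulin release from rat beta cells at 5 mM glucose, no numeric limit stated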; note: reference of the scale not given here). The conditions noted are these: rat INS-1E insulin secretion, at 10 µM, stronger effect = higher value.
Experiment [3] can be described thus: growth inhibition of GSK3B-pretreated HCT116 cells – cell-based, CellTiter-Glo, 0.2 to 20 µM (AID 1117336;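 active = compounds lowering colon cancer cell viability after pretreatment blocking the GSK3B kinase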). The conditions noted are these: HCT116 viability after GSK3B inhibitor, at 20 µM, stronger effect = higher value.
Experiment [4] in a line: inhibition of endothelial tube formation, primary screen, imaging, VEGF stimulated, CD31 staining, tube area, NPC library (AID 1117340). To be noted: VEGF-stimulated ADSC/ECFC co-culture, at 10 µM, stronger effect = higher value.
Experiment [5] can be described thus: glucagon-like peptide 1 release enhancers, primary assay, NCI-H716 cell line, NPC library (AID 1117341;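 active = compound raises GLP1 secretion from the human gut endocrine cells, with no numeric limit stated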; note: reference of the scale not given here). The conditions noted are these: NCI-H716 cells, at 10 µM, stronger effect = higher value.
Experiment [6] can be described thus: HCT116 colon cancer cell growth inhibition, primary screen, CellTiter-Glo luminescence, NPC library (AID 1117342;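 active = compounds that lower survival of HCT116 colon cancer cells in the luminescence readout, no numeric limit stated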). To be noted: at 20 µM (top of the series).
Experiment [7] in a line: CellTiter-Glo luminescent readout of SW480 viability loss, NPC library primary (AID 1117343;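 active = compounds that lower viability of the colon cancer cells in the luminescence readout, with no numeric limit stated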). To be noted: CellTiter-Glo luminescence; at 20 µM (top of the series).
A short description of experiment [8]: decreased DLD-1 cellular survival, CellTiter-Glo luminescent readout, NPC compound collection, primary HTS (AID 1117346;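 active = compounds that lower survival of DLD-1 colon cancer cells in the luminescence readout, no cutoff given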). To be noted: DLD-1 viability, CellTiter-Glo luminescence; at 20 µM (top of the series).

Calls of active or inactive are those of the source.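 Rule for the calls, unless noted: active = compound that reduces growth-factor-driven endothelial tube area in a mixed cell culture, no cutoff stated; inactive = the rest.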

On to `CCCCC/C(C=O)=C\c1ccccc1`, for which the nuclear beta-catenin stimulation in experiment [1] (at 10 µM) is 0.8% (inactive); in experiment [1] (stimulation, at 2 µM), 4.5%. In addition, in experiment [2], the insulin secretion stimulation was 1% (inactive). For the same molecule, the viability decrease in experiment [3] was -20.6% (inactive). Besides, the tube area decrease in experiment [4] is 30.3% (inactive). Moreover, the GLP1 secretion stimulation in experiment [5] is 0.1% (inactive). Besides, the inhibition of viability in experiment [6] is 1.1% (inactive). Moreover, the results for the viability decrease (inhibition) in experiment [7] and in experiment [8] were 12.8% (inactive) and -11.3% (inactive), respectively.

With `CC(C)[C@H](N)C(=O)O`, the nuclear beta-catenin stimulation in experiment [1] (at 10 µM) was -0.1% (inactive); in experiment [1] (stimulation, at 2 µM), 1.3%. Besides, in experiment [2], the insulin secretion stimulation was 0.4% (inactive). For the same molecule, the viability decrease in experiment [3] is -2.3% (inactive). In addition, the tube area decrease in experiment [4] was -14.8% (inactive). In experiment [5], the GLP1 secretion stimulation is -4.1% (inactive). Also, the inhibition of viability in experiment [6] is 1.3% (inactive). Further, the results for the viability decrease (inhibition) in experiment [7] and in experiment [8] were 11.9% (active) and 14.8% (inactive), respectively.

In the case of `O=S(=O)(O)c1ccc2nc(-c3ccccc3)[nH]c2c1`, the nuclear beta-catenin stimulation in experiment [1] (at 10 µM) was 0.1% (inactive); in experiment [1] (stimulation, at 2 µM), 0.5%. In addition, the insulin secretion stimulation in experiment [2] was -0.6% (inactive). The viability decrease in experiment [3] is 5.35% (inactive). Also, in experiment [4], the tube area decrease is -26.3% (inactive). The GLP1 secretion stimulation in experiment [5] was 1.9% (inactive). Also, the inhibition of viability in experiment [6] was 6.9% (inactive). In addition, the figures for the viability decrease (inhibition) in experiment [7] and in experiment [8] were 10.6% (inactive) and -0.25% (inactive), respectively.

`N=C(N)n1cccn1`: the nuclear beta-catenin stimulation was 0.3% (inactive) in experiment [1] (at 10 µM) and 0% in experiment [1] (stimulation, at 2 µM). In experiment [2], the insulin secretion stimulation is 9.4% (inactive). Further, in experiment [3], the viability decrease is -5.8% (inactive). Also, the tube area decrease in experiment [4] was 4.7% (inactive). The GLP1 secretion stimulation in experiment [5] was -3.7% (inactive). In addition, the inhibition of viability in experiment [6] was 6.5% (inactive). The results for the viability decrease (inhibition) in experiment [7] and in experiment [8] were 16.1% (inactive) and -2.6% (inactive), respectively.

Turning to `Nc1c(NC/C=C\COc2cc(CN3CCCCC3)ccn2)c(=O)c1=O`, the nuclear beta-catenin stimulation in experiment [1] (at 10 µM) is 0.1% (inactive); in experiment [1] (stimulation, at 2 µM), -1.1%. Further, in experiment [2], the insulin secretion stimulation was 0.1% (inactive). In experiment [3], the viability decrease is 2.9% (inactive). The tube area decrease in experiment [4] was 1% (inactive). Further, the GLP1 secretion stimulation in experiment [5] is 4% (inactive). In addition, in experiment [6], the inhibition of viability was 8.6% (inactive). Moreover, the figures for the viability decrease (inhibition) in experiment [7] and in experiment [8] were -4.4% (inactive) and -5% (inactive), respectively.

Turning to `COC(=O)c1cc(Cl)ccc1NS(=O)(=O)C(F)(F)F`, the nuclear beta-catenin stimulation in experiment [1] (at 10 µM) is -1.2% (inactive); in experiment [1] (stimulation, at 2 µM), -1.2%. Besides, the insulin secretion stimulation in experiment [2] is 1.8% (inactive). In addition, in experiment [3], the viability decrease was 17.5% (inactive). Besides, the tube area decrease in experiment [4] was -6.9% (inactive). The GLP1 secretion stimulation in experiment [5] was -0.4% (inactive). For the same molecule, the inhibition of viability in experiment [6] is 8.93% (inactive). Besides, the results for the viability decrease (inhibition) in experiment [7] and in experiment [8] were 30.2% (inactive) and -4.9% (inactive), respectively.

`C=CC[N+]1([C@H]2C[C@H]3[C@@H]4CC[C@H]5C[C@H](OC(C)=O)[C@@H](N6CCCCC6)C[C@]5(C)[C@H]4CC[C@]3(C)[C@H]2OC(=O)CC)CCCCC1`: the nuclear beta-catenin stimulation in experiment [1] (at 10 µM) was -0.1% (inactive); in experiment [1] (stimulation, at 2 µM), -2.6%. Also, the insulin secretion stimulation in experiment [2] is 1.45% (inactive). The viability decrease in experiment [3] is 27.6% (inactive). The tube area decrease in experiment [4] was -8.7% (inactive). Besides, the GLP1 secretion stimulation in experiment [5] was 8.2% (inactive). Also, the inhibition of viability in experiment [6] was 32.5% (inactive). Further, the viability decrease (inhibition) in experiment [7] is 23.4% (inactive); in experiment [8], -2.8% (inactive).

`C[C@]12C=CC(=O)C=C1[C@@H](F)C[C@@H]1[C@@H]2[C@@H](O)C[C@@]2(C)[C@H]1CC[C@]2(O)C(=O)CO`: the nuclear beta-catenin stimulation in experiment [1] (at 10 µM) was -1.5% (inactive); in experiment [1] (stimulation, at 2 µM) it was -0.6%. In addition, in experiment [2], the insulin secretion stimulation is 0.8% (inactive). Moreover, in experiment [3], the viability decrease was -14.4% (inactive). Further, in experiment [4], the tube area decrease is 11.3% (inactive). Besides, in experiment [5], the GLP1 secretion stimulation is -2.3% (inactive). Besides, the inhibition of viability in experiment [6] was 5% (inactive). Also, the values for the viability decrease (inhibition) in experiment [7] and in experiment [8] were 19.5% (inactive) and -6.1% (inactive), respectively.

With `COC(=O)/C=C(/C)N`, the nuclear beta-catenin stimulation in experiment [1] (at 10 µM) is 0.7% (inactive); in experiment [1] (stimulation, at 2 µM), 2.2%. The insulin secretion stimulation in experiment [2] is -0.8% (inactive). Also, the viability decrease in experiment [3] was 17.3% (inactive). In experiment [4], the tube area decrease was -6% (inactive). For the same molecule, in experiment [5], the GLP1 secretion stimulation was 2.3% (inactive). In experiment [6], the inhibition of viability is -17.5% (inactive). The values for the viability decrease (inhibition) in experiment [7] and in experiment [8] were 2.9% (inactive) and -8.3% (inactive), respectively.

On to `CC(C)(C)C(=O)OCOC(=O)C1N2C(=O)CC2S(=O)(=O)C1(C)C` (centres undefined), for which the nuclear beta-catenin stimulation in experiment [1] (at 10 µM) is -1.1% (inactive); in experiment [1] (stimulation, at 2 µM), 1%. Further, the insulin secretion stimulation in experiment [2] is 1.4% (inactive). The viability decrease in experiment [3] was 10.9% (inactive). Also, in experiment [4], the tube area decrease was -21.6% (inactive). The GLP1 secretion stimulation in experiment [5] is -1.3% (inactive). For the same molecule, the inhibition of viability in experiment [6] is -4.1% (inactive). In addition, the viability decrease (inhibition) in experiment [7] is -22.3% (inactive); in experiment [8], 4% (inactive).

`NC(=O)CC[C@@H]1NC(=O)[C@H](Cc2ccccc2)NC(=O)[C@H](Cc2ccc(O)cc2)NC(=O)CCSSC[C@@H](C(=O)N2CCC[C@H]2C(=O)N[C@@H](CCCN=C(N)N)C(=O)NCC(N)=O)NC(=O)[C@H](CC(N)=O)NC1=O`: the nuclear beta-catenin stimulation in experiment [1] (at 10 µM) was -0.6% (inactive); in experiment [1] (stimulation, at 2 µM), -1.2%. For the same molecule, the insulin secretion stimulation in experiment [2] is 0.8% (inactive). The viability decrease in experiment [3] was 8.4% (inactive). In addition, in experiment [4], the tube area decrease was 3.9% (inactive). Further, the GLP1 secretion stimulation in experiment [5] was 2.4% (inactive). In addition, the inhibition of viability in experiment [6] was 1% (inactive). Also, the viability decrease (inhibition) is 1.3% (inactive) in experiment [7] and -0.2% (inactive) in experiment [8].

With `COc1cc2c(cc1OC)C(C(C(=O)N(CCc1ccc(OC)c(OC)c1OC)CCc1ccc(OC)c(OC)c1OC)c1ccccc1)=NCC2` (centres undefined), the nuclear beta-catenin stimulation is 4.4% (inactive) in experiment [1] (at 10 µM) and 8.3% in experiment [1] (stimulation, at 2 µM). In addition, in experiment [2], the insulin secretion stimulation was -0.9% (inactive). For the same molecule, the viability decrease in experiment [3] was 74.1% (active). For the same molecule, the tube area decrease in experiment [4] is 20.6% (inactive). Moreover, the GLP1 secretion stimulation in experiment [5] is 4.1% (inactive). For the same molecule, in experiment [6], the inhibition of viability is 83.5% (active). For the same molecule, the figures for the viability decrease (inhibition) in experiment [7] and in experiment [8] were 87.9% (active) and 69.8% (active), respectively.

For `CCOC(=O)c1ccc(OCCN2C[C@H](O)[C@@H](O)[C@H](O)[C@H]2CO)cc1`, the nuclear beta-catenin stimulation in experiment [1] (at 10 µM) was 1.7% (inactive); in experiment [1] (stimulation, at 2 µM), 0.9%. Further, the insulin secretion stimulation in experiment [2] is 0.1% (inactive). The viability decrease in experiment [3] is -17.2% (inactive). Besides, the tube area decrease in experiment [4] was 10.1% (inactive). Also, the GLP1 secretion stimulation in experiment [5] was -1% (inactive). For the same molecule, in experiment [6], the inhibition of viability was -40.4% (inactive). Moreover, the viability decrease (inhibition) is -62.9% (inactive) in experiment [7] and -12.5% (inactive) in experiment [8].

Regarding `CC(=O)OC[C@H]1O[C@@H](OC(C)=O)[C@H](OC(C)=O)[C@@H]1OC(C)=O`, the nuclear beta-catenin stimulation was -0.3% (inactive) in experiment [1] (at 10 µM) and -1.5% in experiment [1] (stimulation, at 2 µM). Also, the insulin secretion stimulation in experiment [2] was -1.25% (inactive). Moreover, the viability decrease in experiment [3] is -0.8% (inactive). In addition, in experiment [4], the tube area decrease is 9.6% (inactive). In experiment [5], the GLP1 secretion stimulation was -1.3% (inactive). In addition, the inhibition of viability in experiment [6] was 12.6% (inactive). The viability decrease (inhibition) was 13.1% (inactive) in experiment [7] and 4.4% (inactive) in experiment [8].

For the molecule `O=C(O)/C=C\C(=O)O`, the nuclear beta-catenin stimulation in experiment [1] (at 10 µM) was 1.1% (inactive); in experiment [1] (stimulation, at 2 µM), 1.9%. Besides, the insulin secretion stimulation in experiment [2] is 2.7% (inactive). In addition, the viability decrease in experiment [3] was -27.8% (inactive). In addition, the tube area decrease in experiment [4] was -3.6% (inactive). Also, in experiment [5], the GLP1 secretion stimulation was -3.8% (inactive). Also, the inhibition of viability in experiment [6] is 4.1% (inactive). In addition, the viability decrease (inhibition) is 33.2% (inactive) in experiment [7] and -11% (inactive) in experiment [8].

In the case of `O=C(CN1CCNCC1)NC1CCCCC1`, the nuclear beta-catenin stimulation is -0.7% (inactive) in experiment [1] (at 10 µM) and 0.3% in experiment [1] (stimulation, at 2 µM). In experiment [2], the insulin secretion stimulation is 5% (inactive). Also, the viability decrease in experiment [3] was -3.9% (inactive). Moreover, the tube area decrease in experiment [4] was 13.7% (inactive). In experiment [5], the GLP1 secretion stimulation was 1% (inactive). In experiment [6], the inhibition of viability is 7.2% (inactive). In addition, the viability decrease (inhibition) in experiment [7] is 16.3% (inactive); in experiment [8], 4.5% (active).
